Out of some 5,500 compounds screened, about 2,000 (36%) were called active. About 18% were inconclusive and are not listed. Rule as the data show it: active = normalized growth mostly below about 0.91 (no sharp cut-off); inconclusive = no clear call, values can overlap the other calls; inactive = mostly above about 0.92. The list shows a part of the results.
Experiment: chemical genetic growth profiling, strain panel (AID 1159580);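 also: tested at 20 µM; growth read once vehicle control cultures reached saturation at 30 °C; 1 = growth at the plate median or of vehicle wells; lower values mean less growth of the strain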
Conditions: growth OD

Measured: normalized growth

CC(=O)O[C@H]1C[C@@]2(C)[C@H](c3ccoc3)OC(=O)[C@H]3O[C@]32[C@@]2(C)C1[C@]1(C)C(C[C@H]2OC(C)=O)C(C)(C)[C@H](OC(C)=O)C[C@@H]1OC(C)=O (some centres undefined)
inactive: S. cerevisiae deletion strains, locus YJL168C, strain set2, active compounds read low 0.99 | S. cerevisiae deletion strains, locus YJL187C, strain SWE1 (second series), active compounds read low 0.976 | S. cerevisiae deletion strains, locus YJR043C, strain POL32, active compounds read low 0.974 | S. cerevisiae deletion strains, locus YKL009W, strain mrt4, active compounds read low 0.912 | S. cerevisiae deletion strains, locus YKL068W, active compounds read low 0.978 | S. cerevisiae deletion strains, locus YKL085W, strain MDH1 (second series), active compounds read low 0.973 | S. cerevisiae deletion strains, locus YKL085W, strain MDH1, active compounds read low 0.973 | S. cerevisiae deletion strains, locus YKL160W, strain elf1, active compounds read low 1.05 | S. cerevisiae deletion strains, locus YKR001C, strain vps1, active compounds read low 0.982 | S. cerevisiae deletion strains, locus YKR026C, strain gcn3, active compounds read low 0.978 | S. cerevisiae deletion strains, locus YKR091W, strain srl3, active compounds read low 0.995 | S. cerevisiae deletion strains, locus YLL001W, strain dnm1, active compounds read low 0.977 | S. cerevisiae deletion strains, locus YLL026W, active compounds read low 0.974 | S. cerevisiae deletion strains, locus YLL041C, strain sdh2, active compounds read low 0.998 | S. cerevisiae deletion strains, locus YLR027C, strain aat2, active compounds read low 0.965 | S. cerevisiae deletion strains, locus YLR039C, strain RIC1, active compounds read low 0.959 | S. cerevisiae deletion strains, locus YLR058C, strain SHM2, active compounds read low 0.978 | S. cerevisiae deletion strains, locus YLR102C, strain apc9, active compounds read low 0.979 | S. cerevisiae deletion strains, locus YLR221C, strain rsa3, active compounds read low 0.987 | S. cerevisiae deletion strains, locus YLR258W, strain gsy2, active compounds read low 1.02 | S. cerevisiae deletion strains, locus YLR262C, strain YPT6 (second series), active compounds read low 1.03 | S. cerevisiae deletion strains, locus YLR268W, strain sec22, active compounds read low 0.975 | S. cerevisiae deletion strains, locus YLR320W, strain mms22, active compounds read low 0.999 | S. cerevisiae deletion strains, locus YLR342W, strain FKS1, active compounds read low 0.995 | S. cerevisiae deletion strains, locus YLR357W, strain rsc2, active compounds read low 1.01 | S. cerevisiae deletion strains, locus YLR370C, strain arc18, active compounds read low 0.961 | S. cerevisiae deletion strains, locus YLR371W, strain rom2, active compounds read low 0.982 | S. cerevisiae deletion strains, locus YLR384C, strain iki3, active compounds read low 1.01 | S. cerevisiae deletion strains, locus YLR418C, strain cdc73, active compounds read low 1.01 | S. cerevisiae deletion strains, locus YML016C, strain PPZ1, active compounds read low 0.984 | S. cerevisiae deletion strains, locus YML032C, strain rad52, active compounds read low 0.977 | S. cerevisiae deletion strains, locus YML120C, strain ndi1, active compounds read low 1.02 | S. cerevisiae deletion strains, locus YML124C, strain tub3, active compounds read low 0.993 | S. cerevisiae deletion strains, locus YMR058W, strain fet3, active compounds read low 0.988 | S. cerevisiae deletion strains, locus YMR078C, strain ctf18, active compounds read low 0.955 | S. cerevisiae deletion strains, locus YMR125W, strain sto1, active compounds read low 1.02 | S. cerevisiae deletion strains, locus YMR129W, active compounds read low 0.985 | S. cerevisiae deletion strains, locus YMR205C, strain PFK2, active compounds read low 1.01 | S. cerevisiae deletion strains, locus YMR223W, strain ubp8, active compounds read low 0.991 | S. cerevisiae deletion strains, locus YMR231W, strain pep5, active compounds read low 0.979 | S. cerevisiae deletion strains, locus YMR263W, strain SAP30, active compounds read low 0.969 | S. cerevisiae deletion strains, locus YMR307W, strain GAS1, active compounds read low 1.05 | S. cerevisiae deletion strains, locus YNL067W, strain RPL9B, active compounds read low 0.996 | S. cerevisiae deletion strains, locus YNL071W, strain lat1, active compounds read low 0.999 | S. cerevisiae deletion strains, locus YNL128W, strain TEP1, active compounds read low 0.971 | S. cerevisiae deletion strains, locus YNL153C, strain GIM3, active compounds read low 0.985 | S. cerevisiae deletion strains, locus YNL209W, strain ssb2, active compounds read low 0.992 | S. cerevisiae deletion strains, locus YNL233W, strain BNI4, active compounds read low 1 | S. cerevisiae deletion strains, locus YNL248C, strain rpa49, active compounds read low 0.984 | S. cerevisiae deletion strains, locus YNL250W, strain rad50, active compounds read low 0.97 | S. cerevisiae deletion strains, locus YNL271C, strain bni1, active compounds read low 0.979 | S. cerevisiae deletion strains, locus YNL298W, strain CLA4, active compounds read low 0.968 | S. cerevisiae deletion strains, locus YNL307C, strain MCK1, active compounds read low 0.991 | S. cerevisiae deletion strains, locus YNL322C, strain KRE1 (second series), active compounds read low 0.985 | S. cerevisiae deletion strains, locus YNR049C, strain mso1, active compounds read low 0.985 | S. cerevisiae deletion strains, locus YNR052C, strain pop2, active compounds read low 0.98 | S. cerevisiae deletion strains, locus YOL006C, strain TOP1, active compounds read low 0.959 | S. cerevisiae deletion strains, locus YOL012C, strain htz1 1.13 | S. cerevisiae deletion strains, locus YOL147C, strain pex11, active compounds read low 0.987 | S. cerevisiae deletion strains, locus YOR001W, strain rrp6, active compounds read low 0.919 | S. cerevisiae deletion strains, locus YOR061W, strain CKA2, active compounds read low 0.966 | S. cerevisiae deletion strains, locus YOR069W, strain VPS5, active compounds read low 0.992 | S. cerevisiae deletion strains, locus YOR070C, strain gyp1, active compounds read low 1 | S. cerevisiae deletion strains, locus YOR080W, strain dia2, active compounds read low 0.963 | S. cerevisiae deletion strains, locus YOR083W, strain WHI5, active compounds read low 1.04 | S. cerevisiae deletion strains, locus YOR106W, strain vam3, active compounds read low 1.03 | S. cerevisiae deletion strains, locus YOR136W, strain idh2, active compounds read low 0.974 | S. cerevisiae deletion strains, locus YOR144C, strain elg1, active compounds read low 0.989 | S. cerevisiae deletion strains, locus YOR184W, strain ser1, active compounds read low 0.966 | S. cerevisiae deletion strains, locus YOR265W, strain rbl2, active compounds read low 0.951 | S. cerevisiae deletion strains, locus YOR270C, strain vph1, active compounds read low 0.879 | S. cerevisiae deletion strains, locus YOR290C, strain snf2, active compounds read low 1.05 | S. cerevisiae deletion strains, locus YOR316C, strain cot1, active compounds read low 0.982 | S. cerevisiae deletion strains, locus YPL051W, strain arl3, active compounds read low 0.995 | S. cerevisiae deletion strains, locus YPL055C, strain LGE1, active compounds read low 0.964 | S. cerevisiae deletion strains, locus YPL078C, strain atp4, active compounds read low 1.05 | S. cerevisiae deletion strains, locus YPL106C, strain sse1, active compounds read low 1.03 | S. cerevisiae deletion strains, locus YPL240C, strain hsp82, active compounds read low 0.986 | S. cerevisiae deletion strains, locus YPR119W, strain clb2, active compounds read low 0.983 | S. cerevisiae deletion strains, locus YPR141C, strain kar3, active compounds read low 0.984 | S. cerevisiae deletion strains, locus YPR163C, strain tif3, active compounds read low 0.989 | S. cerevisiae deletion strains, locus YPR167C, strain met16, active compounds read low 0.984 | S. cerevisiae deletion strains, strain wtn01, active compounds read low 0.94 | S. cerevisiae strains, strain wild type, active compounds read low 0.993
